# Bioassay records: PubChem BioAssay, several laboratories
# Shown are actives, neighbours in structure and some others; about 1.4% of the full set was active somewhere.
# SARS 3CLpro inh – SARS-CoV 3CLpro protease inhibition; P0C6X7; recombinant SARS-CoV 3CLpro, quenched FRET peptide cleavage; inhibition, % at 6 µM; actives 0.14% (n = 290,000); AID 1706; in the data active = inhibition above about 12%
# RecA intein inh – blocks M. tuberculosis RecA intein splicing; P9WHJ3; cell-free RecA intein splicing, fluorescence; inhibition, % (test concentration not listed); actives 0.75% (n = 290,000); AID 2221; in the data active = inhibition above about 30%;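 also: 0% = vehicle wells and 100% = reference inhibitor control wells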
# BJeLR viability – kills HRASV12-expressing BJeLR cells. actives 0.17% (n = 300,000). BJeLR (HRASV12) viability, CellTiter-Glo ATP luminescence, 48 h. inhibition, % (test concentration not listed); in the data active = inhibition above about 50%
# PrP 5UTR inh – inhibition of PrP 5' UTR reporter expression; cell-based PrP 5' UTR mRNA reporter, plate reader; inhibition, % (no concentration beside the values); actives 0.35% (n = 340,000); AID 488862; in the data active = inhibition above about 52%; also: 0 = median of the neutral control wells
# Mtb hypoxia inh – reduces hypoxia-regulated biosensor signal in M. tuberculosis; actives 0.1% (n = 300,000); M. tuberculosis hypoxia-regulated fluorescent reporter, fluorescence; fluorescence inhibition, % (no concentration beside the values); in the data active = fluorescence inhibition mostly above about 23%, no sharp cut-off; inactive = mostly below about 17%
# PrPC TRFRET – cell surface PrPC inhibition, primary TR-FRET screen | TR-FRET read-out | inhibition, % at 13.8 µM | actives 0.43% (n = 370,000); in the data active = inhibition above about 24%; also: 0% = median of the test wells and 100% = reference compound wells
# PrPC confirm – confirmation of inhibitors of cell surface human prion protein. shares compounds with PrPC TRFRET. cell surface PrPC level, TR-FRET. inhibition, % at 13.8 µM. actives 65% (n = 1,500). AID 743200; in the data active = inhibition above about 25%
# LD9 tox – counter-screen for PrPc inhibitors: cytotoxicity in LD9 cells; shares compounds with PrPC TRFRET; luminescence viability; inhibition, % at 13.8 µM; actives 29% (n = 1,500); in the data active = inhibition above about 9.5%
# * = called active by the depositor; / = no result given.
SMILES,SARS 3CLpro inh,RecA intein inh,BJeLR viability,PrP 5UTR inh,Mtb hypoxia inh,PrPC TRFRET,PrPC confirm,LD9 tox
COc1ccc(-c2ccc(SCC(=O)Nc3nccs3)nn2)cc1OC,-1,1,-14,24,-8,29*,38*,-6
COc1ccc(OC(F)(F)F)cc1CC1(C)C(=O)Nc2ccc(S(=O)(=O)NC3CCCCC3)cc21 (stereo not given),/,/,/,/,/,36*,29*,-1
CCOC(=O)Nc1nc(-c2ccccc2)c(C(=O)c2ccc(Cl)cc2)s1,4,18,33,-1,2,25*,16,9.6*
Cc1ccccc1-c1nnc2n1N=C(c1ccc(O)c(O)c1)CS2,/,/,/,/,/,-8,/,/
CC(C)Oc1ccc(C(=O)/C=C2/C(=O)Nc3ccccc32)cc1,1,0,-4,-14,11,34*,9,-11
COC(=O)c1ccc(C(c2c(N)n(CC(C)C)c(=O)[nH]c2=O)N2CCN(c3ccccc3)CC2)cc1 (stereo not given),0,5,-11,-11,11,30*,10,10*
CCCn1c(N)c(C(=O)CSc2nnc(N)s2)c(=O)[nH]c1=O,/,/,/,-14,12,42*,43*,4
FC(F)(F)c1nnc(-c2ccccc2)nc1Sc1ccc(Cl)cc1,0,23,2,-29,10,-8,/,/
CC(C)(C)OC(=O)CC1CC=CCC(CC(=O)NCCO)C(=O)NC(Cc2c[nH]c3ccccc23)COC1=O (stereo not given),/,/,/,/,1,/,/,/
COc1cc(C(=O)Nc2scc(-c3ccc(C)cc3)c2C(=O)O)cc(OC)c1OC,10,-2,-5,-25,-3,60*,69*,-5
COC(=O)/C(C(C)=O)=C(/C=C/C=C/N(C)C)N(C)C,0,-4,1,-5,0,50*,7,4
Cc1cccc(C(=O)OC2C(C)NS(=O)(=O)C3CC4C=C[C@]23O4)c1 (stereo not given in full),/,/,/,/,0,/,/,/
Cc1ccc(Cl)cc1NC(=O)c1ccc(Cn2cc(Cl)cn2)cc1,3,1,1,-2,-2,27*,24,3
CCCc1ccc(C(=O)NNc2cc(Cl)ccc2Cl)cc1,4,6,-6,-4,-5,25*,27*,5
COc1cc(CCCN2C(=O)C(=O)NCC2Cc2ccc(O)cc2)cc(OC)c1OC (stereo not given),/,/,/,/,20,/,/,/
CCN1C(=O)C2C(c3ccc(C)cc3)N3C(=O)N(c4ccc(C)cc4)C(=O)[C@@]3(Cc3ccccc3)C2C1=O (stereo not given in full),/,/,/,/,-3,/,/,/
Cc1nc2ccccc2c2oc(C(=O)N3CCN(C4CCCCC4)CC3)cc12,-3,4,3,1,/,26*,21,15*
Cc1ccc(C(C)C)c(OCc2ccc(C(=O)NN=Cc3ccc(O)c(O)c3)cc2)c1,/,/,/,/,6,/,/,/
NC(Cc1ccc(Cl)cc1)c1csc(NC(=O)NCC2CCCCC2)n1 (stereo not given),/,/,/,/,/,61*,42*,-2
COc1cccc2sc(N=CN(C)C)nc12,/,/,/,/,4,/,/,/
O=C(NCCc1cn2ccccc2n1)c1cc(COc2ccc3ncccc3c2)on1,-5,1,16,-1,-2,25*,40*,49*
Cc1c(C(=O)Nc2ccc(S(=O)(=O)Nc3ncccn3)cc2)oc2ccc(Cl)cc12,2,0,-2,4,1,-1,/,/
C#CCOCCOCCOCCNc1nc(N2CCOCC2)nc(N2CCN(C(=O)CCCCCCCCCCNC(=O)C(CCC(=O)O)n3cc(CCCCCN)nn3)CC2)n1 (stereo not given),/,/,/,/,10,/,/,/
COCCN(CCOC)C(=O)CC(=O)N(CCOC)CCOC,5,0,-5,2,-1,28*,7,-1
CCOC(=O)C1=C(O)C(=Cc2ccc(CNC(=O)C(=O)Nc3ccccc3)o2)N=C1C,/,/,/,/,3,/,/,/
SMILES,SARS 3CLpro inh,RecA intein inh,BJeLR viability,PrP 5UTR inh,Mtb hypoxia inh,PrPC TRFRET,PrPC confirm,LD9 tox
CCOCc1nc(N)nc(N)c1-c1cccc(Cl)c1,/,/,/,/,/,26*,-2,2
O=C(NN=Cc1c[nH]c2ccccc12)c1cccc([N+](=O)[O-])c1,/,/,/,/,-4,/,/,/
O=C(NN=Cc1ccc(N2CCOCC2)o1)c1ccccc1[N+](=O)[O-],/,/,/,/,-5,/,/,/
NC(N)=NS(=O)(=O)c1ccc(NC(=S)NC(=O)c2sc3ccccc3c2Cl)cc1,0,-3,-6,-15,0,36*,77*,-7
COc1ccc(NC(=O)COc2ccc(C(=O)NCc3cccnc3)cc2OC)cc1,/,/,/,-12,7,7,/,/
CCOc1ccc(C(=O)Nc2cnn(Cc3ccc(Cl)c(Cl)c3)c2)cc1,5,4,4,2,4,27*,23,-4
CCOP(=S)(OCC)Oc1ccc2c(C)c(Cl)c(=O)oc2c1,/,/,/,/,-8,68*,37*,1
Cc1ccc2nc(SCC(=O)NN=Cc3ccco3)cc(C)c2c1,/,/,/,/,15,/,/,/
C#CCNS(=O)(=O)c1ccc(F)cc1Br,/,/,/,5,-15,4,/,/
CC#CCOC(=O)c1c(C)nc2sc3c(c2c1N)CCC(O)C3 (stereo not given),/,/,/,-20,17,42*,27*,12*
COc1ccc(CC(=O)NC(c2ccccc2)c2ccc(C)cc2)c(OC)c1 (stereo not given),4,-4,3,-26,8,30*,28*,-9
NCCCCC1NC(=O)C(CCC(=O)O)NC(=O)c2cc([N+](=O)[O-])cc(I)c2OCCC(C(N)=O)NC1=O (stereo not given),/,/,/,/,-2,/,/,/
COc1ccccc1-c1n[nH]c(=S)n1-c1ccccc1,5,2,3,-25,/,48*,61*,6
O=C(C1=CC(c2ccc(C(F)(F)F)cc2)CC(OCc2ccc(CO)cc2)O1)N1CCN(Cc2ccccc2)CC1 (stereo not given),/,/,/,/,-4,/,/,/
Cc1ccc(C=Nn2c(-c3ccncc3)n[nH]c2=S)cc1,/,/,/,/,2,/,/,/
O=C(CC1CC=CCC(NC(=O)OCC2c3ccccc3-c3ccccc32)C(=O)OCC2CCCN2C1=O)NC(CO)Cc1ccccc1 (stereo not given),/,/,/,/,1,/,/,/
Cc1ccc(C=C(NC(=O)c2ccccc2)C(=O)NCCc2ccccn2)o1,/,/,/,/,5,/,/,/
c1ccc(-c2ccc(CNc3nc(-c4ccccn4)nnc3-c3ccccc3)cc2)cc1,/,/,/,/,/,29*,37*,28*
O=C(NN=Cc1cn(-c2cccs2)nc1-c1ccccc1)c1ccccc1Br,/,/,/,/,-6,/,/,/
CCON=C(C)c1c(O)c(CC)c(-c2ccccc2)n(-c2ccccc2)c1=O,/,/,/,/,4,/,/,/
